Source: PubChem (The Scripps Research Institute Molecular Screening Center)
PAFAH2 FP inh – PAFAH2 enzyme inhibitors, primary screen, biochemical, fluorescence polarization, human; Platelet-activating factor acetylhydrolase 2, cytoplasmic (Homo sapiens), Q99487; recombinant PAFAH2, FP-rhodamine activity probe; inhibition, % at 3.39 µM; 0.99% of 340,000 active; AID 492956, 2010;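 active = inhibition above the mean over all tested compounds plus 3 SD, cut at about 30% in these data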;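 also: inhibitors block probe labeling of enzyme so polarization drops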
Fam108B inh – mouse Fam108B serine hydrolase inhibitors, primary screen, counter-screen for RBBP9 inhibitor project, biochemical, fluorescence polarization | AID 1947, 2009 | 0.33% of 300,000 active | recombinant Fam108B, FP-Rh probe fluorescence polarization | inhibition, % at 9.51 µM;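 active = inhibition above the screen mean inhibition plus 3 SD, computed separately per campaign, cut at about 18% in these data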;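 also: inhibitors lower polarization as less probe binds the enzyme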
PAFAH1B2 FP inh – PAFAH1B2 enzyme inhibitors, primary screen, biochemical, fluorescence polarization, human. recombinant PAFAH1B2, FP-rhodamine activity probe. inhibition, % at 3.39 µM. 1.2% of 340,000 active;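 active = inhibition above the mean of all tested compounds plus 3 SD, cut at about 24% in these data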
PME-1 inh – PME-1 inhibitors via competitive probe labeling, primary screen, biochemical, fluorescence polarization, FP-Rh probe, HTS. inhibition, % at 5.9 µM. recombinant PME-1. 0.53% of 320,000 active. Protein phosphatase methylesterase 1 (Homo sapiens), Q9Y570;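 active = inhibition above the campaign mean of all compounds plus 3 SD, cut at about 26% in these data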;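 also: competitive labeling of PME-1 active site by serine hydrolase directed probe; inhibitors block probe labeling so polarization falls and inhibition rises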
PAFAH1B3 FP inh – PAFAH1B3 enzyme inhibitors, primary screen, biochemical, fluorescence polarization, human. recombinant PAFAH1B3, FP-rhodamine probe. inhibition, % at 3.39 µM. 0.28% of 340,000 active. AID 492972, 2010;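 active = inhibition above the screen-wide average of all tested compounds plus 3 SD, cut at about 25% in these data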
Target sequence (Q15102 whole entry, looked up): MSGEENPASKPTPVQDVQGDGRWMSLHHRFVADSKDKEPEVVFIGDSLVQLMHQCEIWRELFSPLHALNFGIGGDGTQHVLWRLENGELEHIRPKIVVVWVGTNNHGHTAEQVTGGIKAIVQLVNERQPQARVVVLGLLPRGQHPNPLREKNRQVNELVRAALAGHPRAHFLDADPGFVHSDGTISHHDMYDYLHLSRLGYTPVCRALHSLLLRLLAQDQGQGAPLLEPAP
pPAFAH FP inh – pPAFAH enzyme inhibitors, primary screen, biochemical, fluorescence polarization, human. 1.5% of 330,000 active. AID 463082, 2010. recombinant pPAFAH, FP-rhodamine probe fluorescence polarization. inhibition, % at 3.39 µM. Platelet-activating factor acetylhydrolase (Homo sapiens), Q13093;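 active = inhibition above the mean inhibition across the screen plus 3 SD, cut at about 25% in these data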;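 also: inhibitors block binding of the rhodamine activity-based probe so polarization drops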
Target sequence (Q13093 whole entry, looked up): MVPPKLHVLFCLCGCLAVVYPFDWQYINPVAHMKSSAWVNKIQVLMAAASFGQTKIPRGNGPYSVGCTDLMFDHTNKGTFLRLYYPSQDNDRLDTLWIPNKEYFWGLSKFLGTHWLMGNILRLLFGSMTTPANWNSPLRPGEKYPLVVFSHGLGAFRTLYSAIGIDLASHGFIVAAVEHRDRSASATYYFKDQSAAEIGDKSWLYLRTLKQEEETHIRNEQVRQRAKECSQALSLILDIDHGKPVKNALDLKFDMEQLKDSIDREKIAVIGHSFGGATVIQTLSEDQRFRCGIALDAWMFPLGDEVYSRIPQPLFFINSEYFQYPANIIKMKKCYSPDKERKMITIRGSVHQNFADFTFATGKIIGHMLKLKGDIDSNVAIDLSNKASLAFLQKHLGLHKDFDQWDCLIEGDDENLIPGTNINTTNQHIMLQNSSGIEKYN
Large screens that a line does not name were inactive. A selection: hits, their analogues and other compounds. The true share with any hit is near 2.9%.

O=C1C(Cl)=C(N2CCCCCC2)C(=O)N1c1ccc(Cl)cc1	none
CC(=O)Nc1ccc(NC2=CC(=O)c3ccccc3C2=O)cc1	none
CCN(CC)P(=O)(c1ccccc1)c1c(C)nc2ccccn12 (stereo not drawn)	none
COc1ccc(Cl)cc1NC(=O)CN(C)CC(=O)N(CC(C)C)c1c(N)n(CC(C)C)c(=O)[nH]c1=O	none (no result: Fam108B inh, PME-1 inh)
CCOC(=O)C1=C(COC(=O)c2ccc([N+](=O)[O-])s2)NC(=O)NC1C (stereo not drawn)	PAFAH2 FP inh 35.9, PAFAH1B3 FP inh 51.6 (no result: Fam108B inh, PME-1 inh)
O=S(=O)(O)c1cc(O)c2ccc(Nc3ccccc3)cc2c1	PAFAH2 FP inh 66, PAFAH1B3 FP inh 43 (no result: Fam108B inh, PME-1 inh, pPAFAH FP inh)
COc1ccc(NS(=O)(=O)c2cccc(C(=O)NCC(c3ccco3)N3CCCCC3)c2)cc1 (stereo not drawn)	pPAFAH FP inh 30.7
COc1ccc(Nc2nc(-c3sc(C)nc3C)cs2)c(OC)c1	pPAFAH FP inh 27
COC(=O)C1=CN(c2cccc(C)c2)C=C(C(=O)OC)C1c1cc(OC)c(O)c([N+](=O)[O-])c1	pPAFAH FP inh 29
COc1cc(/C=C2\CCC/C(=C\c3ccc(O)c(OC)c3)C2=O)ccc1O	PME-1 inh 26.1
CS(=O)(=O)N(CC(=O)N1CCc2ccccc2C1)Cc1ccc(Cl)cc1	none
CC1CCc2sc(C(=O)OCC(=O)NC(N)=O)cc2C1 (stereo not drawn)	none
C#CCSc1nc(=O)c2cccnc2n1-c1ccc(C)cc1	none
CC(C)c1ccc(-c2nc(N3CCOCC3)[nH]c(=O)c2C#N)cc1	PAFAH1B2 FP inh 32.5
O=C(COC(=O)C12CC3CC(CC(Cl)(C3)C1)C2)Nc1ccc2[nH]c(=O)[nH]c2c1	PAFAH1B2 FP inh 28.2 (no result: Fam108B inh)
Cc1cc(=O)c2c(o1)C(=O)c1occc1C2=O	PAFAH2 FP inh 38.1, PAFAH1B2 FP inh 26.1, PAFAH1B3 FP inh 47.2 (no result: Fam108B inh, PME-1 inh, pPAFAH FP inh)
CCOC(=O)c1ccc(N2CSC3=C(C#N)C(c4ccc(OC)cc4OC)CC(=O)N3C2)cc1 (stereo not drawn)	none
Cc1ccn2cc(CCNS(=O)(=O)c3ccc([N+](=O)[O-])cc3)nc2c1	pPAFAH FP inh 30.4
COc1ccc(-c2cc(C3CC3)nc3sc(C#N)c(N)c23)cc1	pPAFAH FP inh 31.2
CN(CC(=O)Nc1ccccc1Br)C(=O)c1cc([N+](=O)[O-])ccc1N1CCOCC1	PAFAH2 FP inh 139, PAFAH1B2 FP inh 176, PAFAH1B3 FP inh active
O=C(NC1CCN(S(=O)(=O)c2ccc(F)cc2)CC1)c1ccc(F)cc1	none
O=C(COC(=O)c1cc(Cl)ccc1Cl)NC1CCCC1	none
Cc1cc(NC(=O)CSc2nc3ccccc3c(=O)n2C2CCCC2)no1	PME-1 inh 27, pPAFAH FP inh 30
Cc1cc(C(=O)OCC(=O)NC(C)C)c(C)o1	none
CCOc1cc(/C=N/N=C2/NC(=O)C(CC(=O)O)S2)ccc1OCc1ccccc1Cl (stereo not drawn)	pPAFAH FP inh 25.7
CC(=O)C1=C(C)Nc2ncnn2C1c1ccc(O)cc1 (stereo not drawn)	none
CCCCn1c(C23CC4CC(CC(C4)C2)C3)n[nH]c1=S	PAFAH1B2 FP inh 28.7
N#C/C(=C\c1cccnc1)C(=O)Nc1ccccc1[N+](=O)[O-]	pPAFAH FP inh 26.5
O=C(O)CN1C(=O)C2C3CC(C2C1=O)C1C(c2ccccc2)c2sc(=O)[nH]c2SC31 (stereo not drawn)	PAFAH1B2 FP inh 72
O=C(COC(=O)c1ccccc1O)Nc1ccc2ccccc2c1	none (no result: Fam108B inh, PME-1 inh)
CC1CN(c2oc(-c3ccco3)nc2C#N)CC(C)O1 (stereo not drawn)	none
[N-]=[N+]=NC1CC(CO)OC1n1ccc(=O)[nH]c1=O (stereo not drawn)	none
O=S(=O)(O)c1ccc(O)c2cc(Nc3ccccc3)ccc12	PAFAH2 FP inh 89, PAFAH1B2 FP inh 58, PAFAH1B3 FP inh 76 (no result: Fam108B inh, PME-1 inh, pPAFAH FP inh)
Cc1cc(C)c(NS(=O)(=O)c2c(C(=O)N3CCOCC3)c(C)n(C)c2C)c(C)c1	pPAFAH FP inh 29.2
O=C(CCCC(=O)OCC(Cl)=C(Cl)Cl)Nc1cccc(F)c1	none
COc1ccc(CNC(=O)COC(=O)c2n[nH]c3ccccc23)cc1	none
CC(C)NS(=O)(=O)c1ccc(OCC(=O)NC(C)c2ccccc2)cc1 (stereo not drawn)	none
O=[N+]([O-])c1ccc(Cl)c(S(=O)(=O)NC2=NCCC2)c1	none (no result: Fam108B inh, PME-1 inh, pPAFAH FP inh)
Cc1ccc(C)c(S(=O)(=O)N2CCN(C(=O)c3ccc(-n4cncn4)c([N+](=O)[O-])c3)CC2)c1	none
CCn1cc(C(=O)N(C)Cc2ccc(OC(F)F)cc2)c(=O)c2ccc(C)nc21	none
CCOC(=O)/C=C/C(=O)Nc1cc(S(=O)(=O)Nc2ccc(OC)cc2)ccc1N1CCOCC1	none (no result: Fam108B inh, PME-1 inh, pPAFAH FP inh)
O=C1C2C3C=CC(CO)(O3)C2C(=O)N1c1ccc(-c2ccccc2)cc1 (stereo not drawn)	pPAFAH FP inh 28 (no result: PAFAH2 FP inh, PAFAH1B2 FP inh, PAFAH1B3 FP inh)
CN(C)c1ccc(NC(=O)CSc2nc3ccccc3c(=O)n2C2CCCCC2)cc1	pPAFAH FP inh 34
CC(=O)c1ccc(OC(C)C)c(CSc2nc(O)cc(=O)[nH]2)c1	pPAFAH FP inh 28
O=c1[nH]cc(N=Cc2cc(Cl)cc(Cl)c2O)c(=O)[nH]1	none
CCOc1ccc(NS(=O)(=O)c2ccc3c(c2)oc(=O)n3C)cc1	pPAFAH FP inh 27.9
O=c1c2ccccc2nc2n1C(CSCc1ccc(Cl)cc1Cl)CS2 (stereo not drawn)	PAFAH1B2 FP inh 39
CNC(=O)c1cc(NC(=O)CCn2nc(-c3ccccc3)c3ccccc3c2=O)ccc1OC	none
CCCc1cc(=O)oc2c3c(c4c(c12)OC(C)(C)C=C4)OC(C)C(C)C3O (stereo not drawn)	pPAFAH FP inh 31
O=C(c1cccc(S(=O)(=O)Nc2ccc(F)cc2)c1)N1CCOCC1	pPAFAH FP inh 28.7 (no result: Fam108B inh)
Cc1ccc(SCCNC(=O)c2ccc([N+](=O)[O-])c(C)c2)cc1	PAFAH1B2 FP inh 28.1
CCOC(=O)Cn1c(=O)oc2cc(S(=O)(=O)NC(C)(C)CC)ccc21	none
Cc1c(C(=O)NCC2CCCO2)sc2nc(-c3ccc(F)cc3)cn12 (stereo not drawn)	none
CCOC(=O)c1c(-c2ccc(C)o2)csc1NC(=O)CSc1nncs1	pPAFAH FP inh 25
COc1cc2ncnc(NCc3ccc4c(c3)OCO4)c2cc1OC	none
CCOc1cc(/C=C(/NC(C)=O)C(=O)O)cc(Cl)c1OCc1ccc(Br)cc1	pPAFAH FP inh 31
COc1ccc2[nH]c(C(=O)O)c(NS(=O)(=O)c3ccc(F)cc3)c2c1	PAFAH1B2 FP inh 27
Cn1ccnc1SCC(=O)N1CCN(S(=O)(=O)c2ccccc2)CC1	none
CCOC(=O)C1CCCCN1Cc1cc(OC)ccc1OC (stereo not drawn)	none
COc1ccccc1Nc1ccc2c(O)cc(S(=O)(=O)O)cc2c1	PAFAH2 FP inh 75, PAFAH1B2 FP inh 34, PAFAH1B3 FP inh 75 (no result: Fam108B inh, PME-1 inh, pPAFAH FP inh)
Cc1cc(C)c2c(N)c(C(=O)NN)sc2n1	PME-1 inh 32
Cc1cccc(NC(=O)CSc2nc(=O)n3ccccc3n2)c1C	none
O=C(Nc1ccc(-n2cccn2)cc1)C1CCCCN1Cc1cccc2cccnc12 (stereo not drawn)	none
Nc1cccc2c(O)cccc12	PAFAH2 FP inh 44, PAFAH1B3 FP inh 35
COc1cc([N+](=O)[O-])cc(/C=C2/SC(=S)N(Cc3ccccc3)C2=O)c1O	none
